Measurements taken from the supplement of paper PMC3334620.
In all, about 33,000 sequences were measured (“E-score (-0.5 to 0.5)”: median about -0.035, highest 2% from about 0.35 on). For the sample, the highest values were picked, then their nearest neighbours and some sequences at random.

The sequences below were run against T1, Pdr3 (UniProt P33200) (assay: PBM E-score (8-mer binding enrichment) (E-score (-0.5 to 0.5)); higher = stronger / more preferred TF binding). Conditions: protein concentration: 200 nM; construct: GST-full length.
T1 sequence: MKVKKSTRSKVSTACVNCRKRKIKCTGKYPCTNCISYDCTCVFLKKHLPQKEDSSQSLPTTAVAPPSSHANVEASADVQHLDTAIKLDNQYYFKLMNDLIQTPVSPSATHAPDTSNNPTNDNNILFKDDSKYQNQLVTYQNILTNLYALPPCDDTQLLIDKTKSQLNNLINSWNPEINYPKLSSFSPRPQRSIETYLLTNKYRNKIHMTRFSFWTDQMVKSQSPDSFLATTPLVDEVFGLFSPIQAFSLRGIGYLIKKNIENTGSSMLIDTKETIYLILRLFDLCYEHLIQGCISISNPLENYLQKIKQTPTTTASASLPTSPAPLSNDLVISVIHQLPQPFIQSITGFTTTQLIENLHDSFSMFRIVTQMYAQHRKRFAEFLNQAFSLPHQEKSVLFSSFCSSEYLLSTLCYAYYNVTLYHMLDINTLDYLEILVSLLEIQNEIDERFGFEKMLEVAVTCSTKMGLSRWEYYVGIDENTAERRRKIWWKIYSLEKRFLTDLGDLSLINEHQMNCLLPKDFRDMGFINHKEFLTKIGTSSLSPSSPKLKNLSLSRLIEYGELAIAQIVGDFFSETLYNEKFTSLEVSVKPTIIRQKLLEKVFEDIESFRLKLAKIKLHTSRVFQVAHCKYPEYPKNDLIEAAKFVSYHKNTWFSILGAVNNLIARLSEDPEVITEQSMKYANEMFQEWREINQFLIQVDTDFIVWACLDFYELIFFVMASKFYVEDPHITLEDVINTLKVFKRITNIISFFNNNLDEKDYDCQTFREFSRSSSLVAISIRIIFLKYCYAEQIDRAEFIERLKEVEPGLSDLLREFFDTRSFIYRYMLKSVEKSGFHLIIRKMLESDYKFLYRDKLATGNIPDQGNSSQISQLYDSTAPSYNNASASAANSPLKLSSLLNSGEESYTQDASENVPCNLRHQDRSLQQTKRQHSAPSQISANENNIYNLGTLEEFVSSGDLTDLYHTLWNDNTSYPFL
Experimental: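 Universal 'all 10-mer' protein binding microarrays (Agilent AMADID 015681) probed with GST-tagged S. cerevisiae TFs (full-length or DBD) made by in vitro transcription/translation (PURExpress), about 100-200 nM. Bound TF was detected with fluorescent anti-GST. Each ungapped 8-mer (which stands for itself and its reverse complement) is scored by the PBM enrichment score (E-score), a modified Wilcoxon-Mann-Whitney statistic from -0.5 to +0.5, computed with the Universal PBM Analysis Suite. Scale: above 0.35 generally sequence-specific binding.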

| Sequence | PBM E-score |
| --- | --- |
| CAGGAAGA | 0.0315 |
| CCAACGGG | 0.213 |
| ATATTCCA | 0.128 |
| GTCGCGAA | 0.0709 |
| ACCCGGAG | 0.38 |
| AGCCCGAG | -0.044 |
| ATAACGCG | 0.168 |
| ACGGCGGA | 0.314 |
| CAAATGCG | 0.0429 |
| CCGGACAG | 0.338 |
| CCGGGAGA | 0.369 |
| ATAGCGTC | -0.153 |
| GCGTTCCC | 0.139 |
| GGTCGGAA | 0.4 |
| TGCCGACA | 0.123 |
| ACCCCGTG | 0.181 |
| CCCCGCAG | 0.225 |
| CGGTACCC | -0.0572 |
| GCTCGGAC | 0.297 |
| GGGAAGAC | -0.0964 |
| ATGTTCCA | 0.0325 |
| CGCGGATC | 0.431 |
| ACAAGGTG | -0.125 |
| TATCCGAA | 0.307 |
| CACGGATA | 0.373 |

| Sequence | PBM E-score |
| --- | --- |
| CCTTGGCG | -0.0565 |
| ACGACACC | 0.0551 |
| AGGGTCAA | -0.0253 |
| GCAGCCAC | 0.0849 |
| CGGTACCG | 0.362 |
| GGGCCCAA | 0.0863 |
| ATGCCGGC | 0.341 |
| AGGCTTTC | -0.203 |
| AAGGAAGA | -0.2 |
| AAACCGGA | 0.346 |
| CCTAGGTA | -0.174 |
| CAAGGTAC | -0.25 |
| ATGGGCCG | 0.0292 |
| ACCGGAAG | 0.42 |
| AGACTACT | -0.173 |
| GCCCTAAA | -0.219 |
| CATCGGAG | 0.0478 |
| AGCGAAGG | -0.0572 |
| CCCGCGCG | 0.382 |
| ATTACCGG | 0.243 |
| CCGCCGGC | 0.401 |
| ACGTTACG | -0.211 |
| AATCGGAA | 0.445 |
| ACGTGAGT | -0.0439 |
| GATCTTAC | -0.113 |

| Sequence | PBM E-score |
| --- | --- |
| AAGGGCAC | -0.157 |
| ATCCGTTC | 0.322 |
| ATGTGGTA | -0.0392 |
| AATTCGCA | 0.255 |
| ACTCCGAT | 0.203 |
| CGGAAAAG | 0.415 |
| ATAGGAGA | -0.363 |
| AATTCGAA | -0.148 |
| AGGGGAAC | -0.0871 |
| AGCCGGCA | 0.339 |
| AGCCGGAA | 0.438 |
| GACGTATC | -0.0675 |
| TCGGCCGA | 0.377 |
| ATTATCCG | 0.388 |
| AACCTCCG | 0.219 |
| GGGGCGTA | -0.114 |
| ATCCGCAG | 0.316 |
| AGCCGGGG | 0.152 |
| CGCGGCGA | 0.374 |
| CTATTGAC | -0.153 |
| CTTCCGTA | 0.379 |
| AGCGCGGC | 0.107 |
| AGGCGGCG | 0.0493 |
| GACCCGCA | 0.0817 |
| GGCGGCGA | 0.243 |

| Sequence | PBM E-score |
| --- | --- |
| TCGGAGCA | 0.28 |
| GGGACGAA | 0.162 |
| CAGGATCG | 0.0205 |
| ACGGAAAG | 0.44 |
| AACGCGGC | 0.123 |
| CTCCACGA | -0.144 |
| CTCATTCA | -0.0959 |
| ATCCTATC | 0.0308 |
| ACCGCGCC | 0.128 |
| GGAGGAAA | 0.0123 |
| ACTTAACC | -0.166 |
| TATCTTAA | -0.0962 |
| AAGGAATG | 0.126 |
| CAACTAGA | -0.0997 |
| CTAGCATC | -0.172 |
| CGCCGACC | 0.135 |
| AAAGAGGA | -0.131 |
| CACCGCGA | 0.032 |
| CTCCATAA | -0.273 |
| ATCTAGAG | -0.177 |
| GTGGTTCA | 0.0321 |
| ACCGGAGG | 0.281 |
| CCCGGACC | 0.334 |
| GGCGCCTA | -0.0415 |
| GTCGGACA | 0.218 |

| Sequence | PBM E-score |
| --- | --- |
| CATTCCGA | 0.421 |
| CCGTCACG | 0.238 |
| CCACTGCA | -0.0534 |
| AGTCGGAG | 0.134 |
| CCAGGTTA | -0.0429 |
| AGTTCCGG | 0.464 |
| GCCGTCAA | -0.048 |
| CGTCCGGC | 0.321 |
| AGTACTGG | -0.222 |
| ACGGAAGA | 0.373 |
| AAACTGGC | -0.0559 |
| ATCTGGCA | -0.111 |
| GGGAACGA | 0.0381 |
| CCGGAAAC | 0.447 |
| AGAGAAGG | -0.0862 |
| GGGGATGA | 0.0246 |
| CTTTCTAC | -0.16 |
| ACCACAGG | -0.238 |
| CCGCTCCG | 0.378 |
| AGAGCGAC | -0.135 |
| CCGCCGCA | 0.202 |
| TCACGGGA | 0.203 |
| ACGGAAGC | 0.427 |
| CCCGCCAC | 0.254 |
| ACTTTCCC | 0.0862 |

| Sequence | PBM E-score |
| --- | --- |
| ACCCCGGT | 0.186 |
| CCAATGCC | 0.0068 |
| AAGCGGAG | 0.0882 |
| AAACCCGA | 0.243 |
| GCGTTAGC | -0.213 |
| CCAACTGC | 0.0661 |
| GCCCAGGC | -0.138 |
| AATTTTAG | -0.194 |
| CCGGATCA | 0.389 |
| CACTCCTA | -0.112 |
| CCCGATCG | 0.234 |
| ATTGGCGA | -0.2 |
| CAATCCCC | 0.0676 |
| CACGGAAC | 0.483 |
| CCACGGAG | 0.429 |
| GGATCTCA | 0.0621 |
| CCGAAAGC | 0.136 |
| CCAAGAGG | -0.122 |
| CGTTCCAA | -0.0612 |
| ATCCGGAG | 0.433 |
| ACGGAACC | 0.487 |
| GGCCGGAA | 0.431 |
| ATCGGCAT | 0.175 |
| ACCTTCCT | -0.244 |
| AGAAGGGA | -0.323 |

| Sequence | PBM E-score |
| --- | --- |
| AGTCGGCC | 0.13 |
| ACTTTCCT | -0.151 |
| CCCATCCA | 0.00501 |
| ACTCCCGG | 0.356 |
| CTTTCCCC | 0.117 |
| AATTCGAT | 0.0319 |
| ACCTTCCC | 0.0674 |
| CGCACAAA | 0.0204 |
| CCGGGACG | 0.365 |
| TACCCGGA | 0.381 |
| ATCTTAGC | -0.2 |
| GTTTCCAA | -0.274 |
| GAAGGGCC | 0.00364 |
| ATCCGTGC | 0.267 |
| CTGCGGCA | 0.0359 |
| TCCACGGA | 0.477 |
| ACAACGGA | 0.375 |
| TGTGATAA | -0.121 |
| AGTAAAAT | -0.11 |
| ATCGCGGG | 0.186 |
| ATGTTTAC | -0.0373 |
| TAGGCTAA | -0.288 |
